High-throughput results: PubChem, several laboratories
EBNA-1 inh: EBNA-1 DNA-binding inhibitors, primary screen, biochemical, fluorescence polarization. inhibition, % at 14.8 µM. actives 0.34% (n = 300,000); in the data active = inhibition above about 28%
NCF1 inh: p47phox/p22phox peptide binding inhibitors, primary screen, biochemical, uHTS, NADPH oxidase regulatory subunit. Neutrophil cytosol factor 1 (Homo sapiens), P14598. fluorescence polarization, 2 h. inhibition, % at 24.7 µM. actives 0.53% (n = 220,000). AID 1274, 2008;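 active = inhibition above about 30%, limit read from the data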
aDG glyco up: activators of alpha-DG glycosylation, primary screen, uHTS, Pro5-aDG cells, AlphaScreen | AID 624168, 2012 | activation, % at 10 µM | alpha-DG glycosylation AlphaScreen (IIH6); 0% Pro5, 100% B10-LARGE cell signal | actives 0.22% (n = 360,000);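 active = activation of at least 8% versus controls, or a plate z-score of at least 8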;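 also: Pro5 are CHO cells carrying HIG-tagged alpha-DG that lacks glycosylation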
PG9 Ab binder: binders of HIV-1 gp120 antibody PG9, primary screen, biochemical, TR-FRET | HIV-1 gp120 / PG9 antibody interaction | TR-FRET gp120-PG9 antibody binding | inhibition, % at 6.7 µM | actives 0.43% (n = 360,000) | AID 624416, 2012; in the data active = inhibition above about 8.5%
ZTA DNA inh: ZTA (EBV) inhibition in EBNA-1 counter-screen | ZTA-DNA binding, fluorescence polarization | inhibition, % at 11 µM | actives 0.15% (n = 320,000) | AID 2234; in the data active = inhibition above about 33%
Rev-erbA mod: modulators of Rev-erb alpha DNA binding, primary screen, biochemical, FITC-DNA, fluorescence polarization, uHTS; AID 1259318, 2017; activity, % at 10 µM; actives 0.79% (n = 370,000); Nuclear receptor subfamily 1 group D member 1 (Homo sapiens), P20393; Rev-erbα–FITC-DNA binding, 90 min;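 active = activity above about 14%, limit read from the data; passing the limit was not always enough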
Target sequence (P20393 whole entry, looked up): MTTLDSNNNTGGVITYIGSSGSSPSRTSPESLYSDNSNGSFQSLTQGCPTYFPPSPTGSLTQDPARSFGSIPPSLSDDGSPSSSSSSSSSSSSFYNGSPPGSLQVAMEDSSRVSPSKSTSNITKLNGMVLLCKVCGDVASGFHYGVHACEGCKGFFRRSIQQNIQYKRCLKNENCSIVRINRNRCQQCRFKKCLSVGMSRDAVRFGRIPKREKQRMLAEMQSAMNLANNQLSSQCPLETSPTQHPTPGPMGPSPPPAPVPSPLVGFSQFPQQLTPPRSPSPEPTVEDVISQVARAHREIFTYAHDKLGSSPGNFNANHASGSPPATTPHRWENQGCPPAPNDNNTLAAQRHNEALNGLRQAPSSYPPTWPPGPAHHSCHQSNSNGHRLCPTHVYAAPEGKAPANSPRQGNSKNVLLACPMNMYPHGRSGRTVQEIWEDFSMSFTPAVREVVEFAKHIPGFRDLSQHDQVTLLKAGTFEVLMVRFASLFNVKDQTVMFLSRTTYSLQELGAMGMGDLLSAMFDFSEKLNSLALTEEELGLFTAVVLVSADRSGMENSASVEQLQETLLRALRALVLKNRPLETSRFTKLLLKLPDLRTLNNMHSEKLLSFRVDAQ
Numbers stand for hits; ! = not confirmed by another sample. The list is not random: actives were taken first. Their share in the collection is about 1.9%.

C#CCN1C(=O)S/C(=C/C=C/c2ccc(N(C)C)cc2)C1=O was read as EBNA-1 inh inactive, NCF1 inh 43.5, aDG glyco up inactive, PG9 Ab binder inactive, ZTA DNA inh inactive and Rev-erbA mod inactive.
`CCOc1cc(N2CCOCC2)c(OCC)cc1NC(C)C(=O)N1CCN(CC)CC1` (stereo not given) gave NCF1 inh 67, aDG glyco up inactive, PG9 Ab binder inactive and Rev-erbA mod inactive.
For CCCCCCCCCCCCCCCC(O)C(N)CO (stereo not given) the results were EBNA-1 inh inactive, NCF1 inh 84, aDG glyco up inactive, PG9 Ab binder inactive, ZTA DNA inh inactive and Rev-erbA mod inactive.
`CNc1cc(CS(=O)c2ccccc2)nc(-c2ccccc2)n1` (stereo not given) gave EBNA-1 inh inactive, NCF1 inh inactive, aDG glyco up inactive, PG9 Ab binder inactive, ZTA DNA inh inactive and Rev-erbA mod inactive.
O=C(N=Nc1c(O)[nH]c2ccc(Cl)cc12)c1cc(-c2cccs2)nc2ccccc12 was read as EBNA-1 inh inactive, NCF1 inh 70, aDG glyco up inactive, PG9 Ab binder inactive, ZTA DNA inh inactive and Rev-erbA mod inactive.
Screening Cc1cc(C(=O)N/N=C/c2ccc([N+](=O)[O-])o2)c(C)o1 returned EBNA-1 inh inactive, NCF1 inh 56, aDG glyco up inactive, PG9 Ab binder inactive, ZTA DNA inh inactive and Rev-erbA mod inactive.
For Cc1ccc(S(=O)(=O)N(Cc2cc3ccc(C)cc3[nH]c2=O)c2ccccc2)cc1 the results were EBNA-1 inh inactive, NCF1 inh inactive, aDG glyco up inactive, PG9 Ab binder inactive, ZTA DNA inh inactive and Rev-erbA mod inactive.
For O=S(=O)(NCc1ccncc1)c1ccc(Br)s1 the results were EBNA-1 inh inactive, NCF1 inh inactive, aDG glyco up 8.9, PG9 Ab binder inactive, ZTA DNA inh inactive and Rev-erbA mod inactive.
COC(=O)[C@]12C[C@H](CC(=O)N3CCSCC3)C(=O)N(Cc3cccc4ccccc34)C1=C[C@H](COCc1ccccc1)O[C@@H]2C was read as Rev-erbA mod inactive.
For CN=c1sc2c(n1C)C(=O)c1ccccc1C2=O the results were aDG glyco up 13.0, PG9 Ab binder inactive and Rev-erbA mod inactive.
Screening COc1ccc([C@H]2[C@H](C(=O)OC(C)(C)C)N3N=Cc4ccccc4C3C23C(=O)c2ccccc2C3=O)cc1OC (stereo not given in full) returned EBNA-1 inh inactive, NCF1 inh inactive, aDG glyco up 9.9 and ZTA DNA inh inactive.
Screening CCN1CCN(Cc2ccc(NC(=O)c3cc(NC(=O)c4ccc5n[nH]nc5c4)cc(OC)c3)cc2C(F)(F)F)CC1 returned EBNA-1 inh inactive, NCF1 inh inactive, aDG glyco up inactive, PG9 Ab binder inactive, ZTA DNA inh inactive and Rev-erbA mod inactive.
For COc1ccccc1Nc1nc2ccc(C)cc2cc1C#N the results were EBNA-1 inh inactive, NCF1 inh inactive, aDG glyco up inactive, PG9 Ab binder inactive, ZTA DNA inh inactive and Rev-erbA mod inactive.
CCCCCC(=O)NC1CCCCN(Cc2ccc(Cl)cc2)C1=O (stereo not given) was read as Rev-erbA mod inactive.
For O=C(Nc1ccc(Cl)c(Cl)c1)c1cccc2c1-c1ccccc1C2=O the results were Rev-erbA mod inactive.
For COc1ccc(/C=C/C(Cc2cccc(C(C)=O)c2)c2ccc(C)cc2)cc1 (stereo not given) the results were Rev-erbA mod inactive.
For COc1ccc(OC(F)(F)F)cc1CC1(C)C(=O)Nc2c(Cl)ccc(Cl)c21 (stereo not given) the results were aDG glyco up inactive.
O=C(COc1ccccc1)Nc1nnc(-c2ccc3c(c2)CCCC3)o1 was read as EBNA-1 inh inactive, NCF1 inh 168, aDG glyco up inactive, PG9 Ab binder inactive, ZTA DNA inh inactive and Rev-erbA mod inactive.
Screening Cc1c(-c2ccccc2Br)nc2ccccc2c1C(=O)O returned aDG glyco up inactive, PG9 Ab binder inactive and Rev-erbA mod inactive.
Screening O=C([C@@H]1C[C@H]1c1ccccc1)N1CC[C@H]2[C@H](CCCN2Cc2ccccc2)C1 returned Rev-erbA mod inactive.
CN(C)CCNS(=O)(=O)c1ccc(N2CCN(c3ccc(F)cc3)CC2)c([N+](=O)[O-])c1 was read as EBNA-1 inh inactive, NCF1 inh inactive, aDG glyco up 9.1, PG9 Ab binder inactive, ZTA DNA inh inactive and Rev-erbA mod inactive.
